The record followed here is PubChem BioAssay (NCATS).

Inconclusive results are not listed. Unmarked numbers belong to inactive results. Calls come from the whole dose curve; as a rule, active = well fitted inhibition curve with a large enough effect; inconclusive = small, poorly fitted or top-dose-only effect; inactive = flat fitted curve, though single readings scatter.
% is set by controls: 0 for no effect and ±100 for the full control effect.

One test is described as follows: Drug repurposing screens with cells derived from glioblastoma tumor samples (AID 1345199). Note: nearly all actives have a fitted effect of over 40% in size. To be noted: GBM patient neurospheres viability, ATP luminescence, 48 h; at 20 µM (top of the series); tumour line C. Put shortly: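 Four patient lines of CD133+ GBM neurospheres were screened at several concentrations; hits were retested in those lines plus three slower-growing GBM lines, using 48-hour treatment and ATP-based viability.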
For the compound `CCCNC(C)C(=O)Nc1c(C)csc1C(=O)OC` (stereo not drawn), the activity, negative = cell killing is 8.39%.
Consider `CC(=O)N(CC(O)CN(C(C)=O)c1c(I)c(C(=O)NCC(O)CO)c(I)c(C(=O)NCC(O)CO)c1I)c1c(I)c(C(=O)NCC(O)CO)c(I)c(C(=O)NCC(O)CO)c1I` (stereo not drawn), for which the activity, negative = cell killing was 4.37%.
With `CN/C(=C\[N+](=O)[O-])NCCSCc1csc(CN(C)C)n1`, the activity, negative = cell killing is -1.68%.
Still for that read-out and setting: as for `O=C(NCC(O)CO)c1c(I)c(C(=O)NCC(O)CO)c(I)c(N(CCO)C(=O)CO)c1I` (stereo not drawn), the figure is -7.07%; as for `COCC(=O)Nc1c(I)c(C(=O)NCC(O)CO)c(I)c(C(=O)N(C)CC(O)CO)c1I` (stereo not drawn), 5.9%; as for `CC(C)(C)C(=O)OCOC(=O)[C@@H]1N2C(=O)[C@@H](NC(=O)[C@H](N)c3ccccc3)[C@H]2SC1(C)C`, 0.2%.
The same measure, in the same setting: the figure for `C[N+]1(C)CCCC(OC(=O)C(O)(c2ccccc2)c2ccccc2)C1` (stereo not drawn) is -3.92%; for `O=C(O)/C=C/c1ccc(Cn2ccnc2)cc1` it is 0.197%; for `C/C=C/C(=O)N(CC)c1ccccc1C` it is -3.94%.

The same test, now with this note: GBM patient neurospheres viability, ATP luminescence, 48 h; at 21.2 µM (top of the series); tumour line B.
Regarding `CCCNC(C)C(=O)Nc1c(C)csc1C(=O)OC` (stereo not drawn), the activity, negative = cell killing is -2.83%.
As for `CC(=O)N(CC(O)CN(C(C)=O)c1c(I)c(C(=O)NCC(O)CO)c(I)c(C(=O)NCC(O)CO)c1I)c1c(I)c(C(=O)NCC(O)CO)c(I)c(C(=O)NCC(O)CO)c1I` (stereo not drawn), the activity, negative = cell killing is -1.18%.
On the same count and under the same terms, as for `CN/C(=C\[N+](=O)[O-])NCCSCc1csc(CN(C)C)n1`, the figure is 0.685%.
On to `O=C(NCC(O)CO)c1c(I)c(C(=O)NCC(O)CO)c(I)c(N(CCO)C(=O)CO)c1I` (stereo not drawn), for which the activity, negative = cell killing is -9.85%.
For the compound `COCC(=O)Nc1c(I)c(C(=O)NCC(O)CO)c(I)c(C(=O)N(C)CC(O)CO)c1I` (stereo not drawn), the activity, negative = cell killing was -2.18%.
For `CC(C)(C)C(=O)OCOC(=O)[C@@H]1N2C(=O)[C@@H](NC(=O)[C@H](N)c3ccccc3)[C@H]2SC1(C)C`, the activity, negative = cell killing was -3.35%.
With `C[N+]1(C)CCCC(OC(=O)C(O)(c2ccccc2)c2ccccc2)C1` (stereo not drawn), the activity, negative = cell killing was -7.65%.
On the same count and under the same terms, the figure for `O=C(O)/C=C/c1ccc(Cn2ccnc2)cc1` is -8.95%.
On to `C/C=C/C(=O)N(CC)c1ccccc1C`, for which the activity, negative = cell killing was 0.996%.
